# Source: the supplement of paper PMC6555819
# Tests used:
# Assay in all cases: PBM binding z-score (relative to random genomic background probes); higher = stronger binding; sequences stand for … in GC…GCGATTGACAGCGTAGAATGAAGG
# [1] = system: RARg:RXRa (NR concentration 270 nM, RXRa partner concentration 90 nM)
# Method in brief: (§1)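 Probes were double-stranded and carried 34-nt variable regions with direct-repeat seeds, single-nucleotide variants, half-site ablations and random human genomic background sequences, printed on custom Agilent 4×180K protein-binding microarrays. Arrays were incubated 1 h with ligand-free nuclear receptor dimers in PBS pH 7.4, 2% milk, 0.02% Triton X-100, 1 mM DTT, 0.2 mg/mL BSA and 0.4 mg/ml salmon testes DNA. Antibodies against each partner (one per run) detected binding, and scanned fluorescence was regression-normalized. Binding z-scores use the random background probes as reference.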
# [2] = system: RARg homodimer (NR concentration 270 nM)
# Method in brief: as §1
# [3] = system: RXRa DBDmut IVT, anti-RXR (DBD mutation: RXRa K156A/R161A, NR concentration 90 nM)
# Method in brief: as §1
# [4] = system: RXRa homodimer (NR concentration 180 nM)
# Method in brief: as §1
# [5] = system: THRa:RXRa (NR concentration 90 nM, RXRa partner concentration 90 nM)
# Method in brief: as §1
# [6] = system: THRa homodimer (NR concentration 90 nM)
# Method in brief: as §1
# [7] = system: VDR homodimer (NR concentration 270 nM)
# Method in brief: as §1
Sequence,PBM binding z-score [1],PBM binding z-score [2],PBM binding z-score [3],PBM binding z-score [4],PBM binding z-score [5],PBM binding z-score [6],PBM binding z-score [7]
TAGCCTAGGTCATGCGGCCCAGTATAGTGTCGGC,3.79,4.07,0.176,2.87,2.89,0.868,0.276
TTACCAAGGTGAACGGTCGTTGATGCACGCCTTG,0.796,0.84,-0.078,1.24,1.93,0.872,-0.356
TAGCCTAGGTCACATCGGGCCAGTATACGCTATA,4.02,4.72,0.602,3.09,4.5,1.15,0.412
CGAACTAGGTCGTCCAGGACAGTGAATACATTGA,0.869,1.08,1.02,0.72,2.27,0.874,0.591
CGTCCAAGGTCTAGGTCAGTGAAAGAGACTCGAA,1.6,2.4,0.323,0.486,1.86,0.936,0.00097
ATCGAAAGGTCGACGCGGTGAGTATACACCGTTT,4.07,4.09,1.12,3.83,1.97,-0.506,0.391
CCTACTGGGCCATTCAGAGGTCAATGATCATATG,4.55,3.43,0.406,3.05,2.97,1.32,1.44
ATATGTAGGTTAGCTGGGGTCATTCACACTAGGC,4.14,3.12,1.95,5.25,5.01,3.56,5.37
CAAACTAGGTCAAGGTCTAAGTCGGTTTGTGCCA,3.81,4.71,1.44,2.49,3.15,1.57,1.14
ATATGTAGGTTAGCTGGGGTCCTTCAGACTAGGC,0.698,0.529,0.183,0.692,3.45,0.268,0.249
CGAACTAGGTCATCCAGGACCGTGAATACATTGA,3.95,4.72,2.15,2.82,3.12,0.969,0.996
AATACAAGGTCATCGTAGGCCAGAGTACGCACAG,6.21,6.23,3.94,6.37,4.47,2.74,4.03
TCTCGGAGGAAACGAAAGGTCAGAGCTCGACATC,4.03,3.59,0.822,4.07,2.59,0.0929,0.612
GCTAGTTGGTCAGTAAAAGGTGACACACCGGTCG,1.58,1.17,-0.429,0.87,0.938,-0.422,-0.475
CCTACTGGTCCAAGGTCATTGATCAGTCAAAGCA,3.84,3.4,2,3.96,3.59,3.48,3.1
CTATGTAGGTTACGGGGGTCATTCAGTTTGAAAG,5.91,4.59,2.61,6.14,4.12,2.03,5.93
CCTACTGGGCCTAAGGTCATTGATTCCAATGCTC,3.16,2.83,1.17,3.44,3.88,4.55,2.68
GGAACGAGGGCAAAGTTCATAGCATCTGTCGACG,5.71,3.92,3.54,6.27,3.03,0.017,4.43
TAGCCTAGGGCATTCAGGGGCCAGTATAGAAAGC,1.99,1.1,-0.766,0.0553,1.2,-0.586,-0.169
GCTTACGGGTCCAAGGTTATAGCATGAATAGAAT,0.631,0.599,2.18,0.914,1.34,0.551,1.97

Sequence,PBM binding z-score [1],PBM binding z-score [2],PBM binding z-score [3],PBM binding z-score [4],PBM binding z-score [5],PBM binding z-score [6],PBM binding z-score [7]
TCTAGTTGGTCACGGAGGTCACAAACGACGGGTA,4.49,5,0.949,4.62,3.39,2.07,2.78
AGTCAAACTTCAGGACGAGGTAACGTAAAGCACG,0.505,0.586,-0.343,0.511,2.44,1.77,-0.0917
AGTCAAAGTTCATCTAGGTAACATAAGATATGCT,5.69,6.1,4.79,4.84,3.19,0.324,5.55
AATAAAGGGTCATCGTAGGCCAGAGTACGCACAG,6.49,6.51,3.4,6.51,4.49,0.425,3.62
ATCGAAAGGTCTAAGGTGAGTATACCCACCCGAA,1.27,1.29,-0.301,1.25,2.28,1.67,0.152
GATACAGGGTCAGCTACAGGCCAGAGTATGGAAA,5.37,4.29,1.25,4.23,2.83,0.162,0.801
CCGAATAGGTTACGAGGGGGCATTCAGTGCGAAT,3.99,2.87,1.75,3.03,4.03,0.692,3.51
GCTGCTAGGTCAACTGATGGCCAGCTAAAGCTCG,4.59,5.33,1.01,2.75,2.89,0.674,-0.329
CGTCAAAGTTCAACTGAGGTAACGTAAAGCACGC,6.11,6.84,4.76,5.4,5.27,1.89,4.07
ACTTAAGGGTCAACGAGGTTATAGCACGCGTATA,6.9,6.85,3.8,7.56,4.4,1.07,5.42
CGAACTAGGTCGCCAGGACAGTGAAGAGGTTGGA,0.757,1.27,0.47,0.761,1.68,0.578,-0.15
ATATGTAGGATAGCTGGGGTCATTCAGACTAGGC,3.3,2.31,1.61,4.92,4.2,3.17,5.01
TAGCCTAAGTCATGCGGGCCAGTATAGTGTCGGC,-0.283,-0.412,-0.949,-0.136,-0.34,-0.848,-1.04
GGAACGAGGTCAAGTTGATAGCAGAGTTTGATGG,6.84,7.08,4.6,7.65,4.27,2.78,5.11
CCAACTGGGCCAAAAAGGTCATTGATGCCGATAA,4.71,4.35,0.992,5.08,3.11,0.427,2.62
AATACAGGGTAACTAGGCCAGAGTAGGTACGAAT,0.64,0.567,-0.0804,0.664,0.631,-0.0802,0.108
GCTGCTAGGTCAACTGATGGTCACCTAAAGCTCG,5.53,5.1,1.29,3.52,3.38,1.69,0.0494
AGTCAAAGTTGAGGACGAGGTAACGTAAAGCACG,1.38,1.24,-0.405,0.856,3.3,1.96,0.344
AGTCAAAGTTCATCTAGGTCACGTAAGATATGCT,6.63,7.35,4.81,5.75,4.62,2.83,7.84
AGTCAAAGTTTATCTAGGTAACGTAAGATATGCT,1.12,1.41,1.93,0.551,1.6,-0.0604,1.31

Sequence,PBM binding z-score [1],PBM binding z-score [2],PBM binding z-score [3],PBM binding z-score [4],PBM binding z-score [5],PBM binding z-score [6],PBM binding z-score [7]
CCGACTGGGGCAAGGTCACCATAACGCACAGCCA,4.32,4.45,0.549,4.37,3.66,2.7,2.02
CCGAGTAGGTTACTAGGGGGCATTCAGTGCGAAT,2.46,2.1,1.4,1.72,3.57,0.676,3.59
ATATGTAGGTTATCGGGTCATACAGTTTGCGCAT,3.64,2.84,1.67,3.87,3.68,2.82,3.52
ACTCGGAGGACAAAGGTCAGGGCTACGCCAGTGA,6.45,5.95,0.934,6.71,3.63,1.02,1.33
CCTACTGGGCCACTAAAGGTCATTGATTCAGTGA,4.48,4.5,0.757,4.87,3.61,0.905,2.62
CAAACTAGGTCACAGTGGTCAAAGTCCGTGCGTA,4.19,5.18,1.51,3.32,3.17,1.43,1.23
TTGCCAAGGTGAAAGGTCGTTGATGCACGCCTTG,4.33,2.25,0.468,5.91,3.3,0.784,1.34
ACTAGTTGGTCAGCTGAGGTCACACCCAATTCGG,3.85,3.86,1.34,3.47,5,4.84,2.67
TGTATGAGGTTAAAGATCAGGGAACGTGGCGTCG,2.79,1.99,1.22,4.35,2.84,1.01,1.19
AAAACAGGGTCATCGTAGGCCAGAGTACGCACAG,6,5.11,3.74,7.23,4.81,1.58,4.06
GCTAGTTGGTCAGTAAAATGTCACACACCGGTCG,0.584,0.697,0.121,0.272,-0.216,-0.123,0.162
TCTTGTAGATCGATAGAGGTTAAGAAAGTGCGCT,0.525,0.389,0.591,1.1,1.48,-0.46,0.0902
AGAATGAGGTCACCAAAGATCAGGGAAACGCTTG,6.82,7.16,4.12,7.51,4.63,3.75,3.69
TACCCTAGGTCATGGGCCAGTATACCACGCGAAC,4.53,4.92,0.55,4,3.26,2.22,1.35
TAGCCTAGTTCATTCAGGGGCCAGTATAGAAAGC,3.6,1.34,2.96,0.328,1.68,-0.0964,2.71
TGTCAACGTTCAAAGGTAACGTAAGTATCCACAC,1.28,1.09,-0.465,1.27,1.46,-0.221,-0.0342
GCTGCTAGGTCAACTGATGGTCAACTAAAGCTCG,5.53,5.66,1.57,2.94,2.91,1.01,0.0813
CCTTACGGGTCACTCCAGGTTATATCATCGGAGT,4.35,4.43,1.46,4.17,5.19,0.814,1.49
TCTTGTAGGTCAATAGAGGTTAAGAAAGTGCGCT,4.56,5.15,1.88,4.31,4.71,0.329,1.63
AGAATGAGGTTACCAAAGTTCAGGGAAACGCTTG,4.44,3.52,1.62,4.3,4.02,0.878,2.32
